According to PubChem BioAssay AID1159580 (chemical genetic matrix, 2015):
Out of some 5,500 compounds screened, about 2,000 (36%) were called active. Roughly 18% stayed inconclusive and do not appear here. Rule as the data show it: active = normalized growth mostly below about 0.91 (no sharp cut-off); inconclusive = no clear call, values can overlap the other calls; inactive = mostly above about 0.92. This is one part of the list.

Experiment: chemical genetic growth profiling, strain panel (AID 1159580);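 also: tested at 20 µM; growth read once vehicle control cultures reached saturation at 30 °C; 1 = growth at the plate median or of vehicle wells; lower values mean less growth of the strain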
Conditions: S. cerevisiae deletion strains, growth OD

Measured: normalized growth

Cc1ncc(CSSCc2cnc(C)c(O)c2CO)c(CO)c1O
inactive: locus YHR030C, strain SLT2, stronger effect = lower value 1.01 | locus YHR079C, strain IRE1, stronger effect = lower value 1.01 | locus YJL095W, strain BCK1, stronger effect = lower value 0.995 | locus YJR066W, strain TOR1, stronger effect = lower value 0.945 | locus YLR113W, strain HOG1, stronger effect = lower value 0.983 | locus YNL183C, strain NPR1, stronger effect = lower value 0.948 | locus YOR231W, strain MKK1, stronger effect = lower value 1.01 | locus YPL256C, strain CLN2, stronger effect = lower value 1.01
